Source: PubChem BioAssay (EPA / NIEHS)
Activity calls are given as the source filed them. How the source made its calls: active means hit-call score of the fitted dose curve at least 0.9, where 1 is the maximum; inactive means score below 0.9.

How the values were obtained:
[1] = CEETOX_H295R_PROG: CeeTox H295R High-throughput Steroidogenesis Assay for Progesterone (PROG) (AID 2283442); details: actives raise or lower the signal;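 on AC50: human H295R adrenal cells primed with 10 µM forskolin before dosing; progesterone secreted into medium by H295R cells measured by HPLC-MS/MS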
Summary of the method: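 Steps: seed H295R cells and let them adhere overnight; prime 48 h with 10 uM forskolin; dose with compound in DMSO at 0.1% final for 48 h; extract medium steroids with MTBE; measure progesterone by LC-MS/MS. MTT viability was run in the same wells.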

[2] = read-out: Tumor necrosis factor receptor superfamily member 6 (Homo sapiens) (UniProt P25445); test: LTEA_HepaRG_FAS: Life Technologies and Expression Analysis (LTEA) Assay for Fas cell surface death receptor (FAS) using HepaRG (AID 2283447); details: mRNA level, 48 h; actives raise or lower the signal
Summary of the method: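 Differentiated HepaRG cells in serum-free induction medium were exposed 48 h to 8 half-log concentrations up to 100 uM in 0.5% DMSO, in duplicate. FAS mRNA was measured by qRT-PCR normalised to ACTB, GAPDH and POLR2A; bidirectional fit versus DMSO.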

[3] = read-out: Fatty acid synthase (Homo sapiens) (UniProt P49327); test: LTEA_HepaRG_FASN: Life Technologies and Expression Analysis (LTEA) Assay for Fatty Acid Synthase (FASN) using HepaRG (AID 2283448); details: mRNA level, 48 h; actives raise or lower the signal;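 on AC50: differentiated human HepaRG liver cells in serum-free induction medium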
Summary of the method: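 Cells were plated, cultured 48 h, switched to serum-free induction medium, then dosed in duplicate (max 100 uM, half-log dilutions, 0.5% DMSO) for 48 h. RNA was then isolated and FASN quantified by qRT-PCR.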

[4] = read-out: Cyclin D2 (CCND2), CCND2 (gene 894); test: LTEA_HepaRG_CCND2: Life Technologies and Expression Analysis (LTEA) Assay for Cyclin D2 (CCND2) using HepaRG (AID 2283449); details: mRNA level, 48 h; actives raise or lower the signal;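 further: CCND2 transcript measured by TaqMan qRT-PCR and normalised to three housekeeping genes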
Summary of the method: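 HepaRG, 48 h dosing, 8-pt half-log curve from 100 uM, 0.5% DMSO; duplicate wells. Readout: CCND2 transcript by microfluidic qRT-PCR, housekeeping-normalised; bidirectional fit vs DMSO baseline.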

[5] = read-out: Cyclin Dependent Kinase Inhibitor 1A (CDKN1A), CDKN1A (gene 1026); test: LTEA_HepaRG_CDKN1A: Life Technologies and Expression Analysis (LTEA) Assay for Cyclin Dependent Kinase Inhibitor 1A (CDKN1A) using HepaRG (AID 2283450); details: mRNA level, 48 h; actives raise or lower the signal
Summary of the method: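 Read-out is CDKN1A mRNA by TaqMan qRT-PCR, normalized to three housekeeping genes and fitted in both directions against the DMSO baseline. Human HepaRG cells were treated 48 h with test chemicals up to 100 uM in half-log steps, 0.5% DMSO.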

[6] = read-out: Cyclin D1 (CCND1), CCND1 (gene 595); test: LTEA_HepaRG_CCND1: Life Technologies and Expression Analysis (LTEA) Assay for Cyclin D1 (CCND1) using HepaRG (AID 2283451); details: mRNA level, 48 h; actives raise or lower the signal;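 on AC50: differentiated human HepaRG liver cells in serum-free induction medium; TaqMan qRT-PCR transcript level normalised to ACTB GAPDH and POLR2A housekeeping genes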
Summary of the method: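 HepaRG plated 48 h, medium switched to serum-free induction medium, chemicals added in duplicate (top 100 uM, half-log steps, 0.5% DMSO) for 48 h, cells lysed, RNA measured by TaqMan qRT-PCR.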

[7] = read-out: flavin-containing dimethylaniline monooxygenases 3 (FMO3), FMO3 (gene 2328); test: LTEA_HepaRG_FMO3: Life Technologies and Expression Analysis (LTEA) Assay for flavin-containing dimethylaniline monooxygenases 3 (FMO3) using HepaRG (AID 2283453); details: mRNA level, 48 h; actives raise or lower the signal;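 on AC50: differentiated human HepaRG liver cells in serum-free induction medium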
Summary of the method: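 FMO3 transcript quantified by TaqMan qRT-PCR against three housekeeping genes after 48 h chemical exposure of HepaRG cells. Eight-point half-log series, top 100 uM, 0.5% DMSO vehicle; phenobarbital 1mM induction control; up- or down-regulation fitted.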

[8] = read-out: CFLAR gene, CFLAR (gene 8837); test: LTEA_HepaRG_CFLAR: Life Technologies and Expression Analysis (LTEA) Assay for CFLAR gene using HepaRG (AID 2283455); details: mRNA level, 48 h; actives raise or lower the signal
Summary of the method: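 qRT-PCR read-out (Fluidigm/TaqMan) of CFLAR mRNA, normalized to three housekeeping genes, in differentiated human HepaRG cells after 48 h chemical exposure; 8-point half-log series from 100 uM in 0.5% DMSO; bidirectional curve fitting versus DMSO.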

[9] = read-out: Forkhead box O1 (FOXO1), FOXO1 (gene 2308); test: LTEA_HepaRG_FOXO1: Life Technologies and Expression Analysis (LTEA) Assay for Forkhead box O1 (FOXO1) using HepaRG (AID 2283456); details: mRNA level, 48 h; actives raise or lower the signal
Summary of the method: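 HepaRG, 48 h exposure, 8-pt half-log series from 100 uM in 0.5% DMSO, duplicates; Fluidigm qRT-PCR mRNA, housekeeping-normalised; bidirectional fit vs DMSO baseline.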

[10] = read-out: growth arrest and DNA damage 45 (GADD45A), GADD45A (gene 1647); test: LTEA_HepaRG_GADD45A: Life Technologies and Expression Analysis (LTEA) Assay for growth arrest and DNA damage 45 (GADD45A) using HepaRG (AID 2283458); details: mRNA level, 48 h; actives raise or lower the signal
Summary of the method: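 Transcript induction or loss, quantified by TaqMan qRT-PCR against three housekeeping genes, is the read-out. HepaRG cells received chemicals for 48 h across eight half-log concentrations from 100 uM in 0.5% DMSO; gain and loss fitted relative to DMSO.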

[11] = read-out: Forkhead box O3 (FOXO3), FOXO3 (gene 2309); test: LTEA_HepaRG_FOXO3: Life Technologies and Expression Analysis (LTEA) Assay for Forkhead box O3 (FOXO3) using HepaRG (AID 2283459); details: mRNA level, 48 h; actives raise or lower the signal
Summary of the method: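 qRT-PCR readout of FOXO3 transcript, normalized to three housekeeping genes (ACTB, GAPDH, POLR2A); gain or loss fitted against 0.5% DMSO vehicle. HepaRG cells, 48 h chemical exposure, 8-point half-log series, top 100 uM.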

[12] = read-out: ABC Transporter (ABCB1), ABCB1 (gene 5243); test: LTEA_HepaRG_ABCB1: Life Technologies and Expression Analysis (LTEA) Assay for ABC Transporter (ABCB1) using HepaRG (AID 2283460); details: mRNA level, 48 h; actives raise or lower the signal
Summary of the method: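 HepaRG, 48 h exposure, 8-pt half-log series from 100 uM, 0.5% DMSO vehicle, duplicates. Readout: ABCB1 transcript by Fluidigm TaqMan qRT-PCR, housekeeping-normalized; bidirectional curve fit vs DMSO baseline.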

[13] = read-out: growth arrest and DNA damage 45 (GADD45B), GADD45B (gene 4616); test: LTEA_HepaRG_GADD45B: Life Technologies and Expression Analysis (LTEA) Assay for growth arrest and DNA damage 45 (GADD45B) using HepaRG (AID 2283461); details: mRNA level, 48 h; actives raise or lower the signal
Summary of the method: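 HepaRG, ~100,000 cells/well, 48 h plating; serum-free induction medium; cpd 100 uM top, half-log x8, 0.5% DMSO, duplicate, 48 h; lysis in RLT, RNA isolation, qRT-PCR; norm ACTB/GAPDH/POLR2A; bidirectional fit vs DMSO.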

[14] = read-out: ABC Transporter (ABCC3), ABCC3 (gene 8714); test: LTEA_HepaRG_ABCC3: Life Technologies and Expression Analysis (LTEA) Assay for ABC Transporter (ABCC3) using HepaRG (AID 2283462); details: mRNA level, 48 h; actives raise or lower the signal
Summary of the method: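 Human HepaRG, 48 h dosing, 8-pt half-log series from 100 uM, 0.5% DMSO vehicle, duplicates. ABCC3 mRNA by TaqMan qRT-PCR, housekeeping-normalized; bidirectional curve fit vs DMSO.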

[15] = read-out: ABC Transporter (ABCB11), ABCB11 (gene 8647); test: LTEA_HepaRG_ABCB11: Life Technologies and Expression Analysis (LTEA) Assay for ABC Transporter (ABCB11) using HepaRG (AID 2283463); details: mRNA level, 48 h; actives raise or lower the signal
Summary of the method: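 HepaRG, 48 h exposure, 8-pt half-log CRC top 100 uM, 0.5% DMSO vehicle, duplicates. Readout: TaqMan qRT-PCR of ABCB11 mRNA, housekeeping-normalized (ACTB/GAPDH/POLR2A). Bidirectional fit vs DMSO baseline.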

[16] = read-out: ABC Transporter (ABCC2), ABCC2 (gene 1244); test: LTEA_HepaRG_ABCC2: Life Technologies and Expression Analysis (LTEA) Assay for ABC Transporter (ABCC2) using HepaRG (AID 2283464); details: mRNA level, 48 h; actives raise or lower the signal
Summary of the method: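 HepaRG, 48 h post-plating; serum-free induction medium; cpd 8-pt, 100 uM top, half-log, 0.5% DMSO, duplicate, 48 h. Readout: ABCC2 mRNA by qRT-PCR, norm. ACTB/GAPDH/POLR2A. Bidirectional fit vs DMSO baseline.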

[17] = read-out: Broad substrate specificity ATP-binding cassette transporter ABCG2 (Homo sapiens) (UniProt Q9UNQ0); test: LTEA_HepaRG_ABCG2: Life Technologies and Expression Analysis (LTEA) Assay for ABC Transporter (ABCG2) using HepaRG (AID 2283465); details: mRNA level, 48 h; actives raise or lower the signal
Summary of the method: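 HepaRG, 48 h exposure, 8-pt half-log series from 100 uM, 0.5% DMSO vehicle, duplicates. Readout: ABCG2 transcript by qRT-PCR (Fluidigm array), housekeeping-normalized; bidirectional curve fit relative to DMSO baseline.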

[18] = read-out: ATP-citrate lyase (ACLY), ACLY (gene 47); test: LTEA_HepaRG_ACLY: Life Technologies and Expression Analysis (LTEA) Assay for ATP-citrate lyase (ACLY) using HepaRG (AID 2283466); details: mRNA level, 48 h; actives raise or lower the signal
Summary of the method: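 qRT-PCR readout of ACLY transcript after 48 h chemical treatment of HepaRG cells; expression normalized to three housekeeping genes. Eight-point half-log series, highest 100 uM, 0.5% DMSO vehicle. Gain or loss fitted against DMSO baseline.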

[19] = read-out: Peroxisomal acyl-coenzyme A oxidase 1 (ACOX1) gene, ACOX1 (gene 51); test: LTEA_HepaRG_ACOX1: Life Technologies and Expression Analysis (LTEA) Assay for Peroxisomal acyl-coenzyme A oxidase 1 (ACOX1) gene using HepaRG (AID 2283467); details: mRNA level, 48 h; actives raise or lower the signal
Summary of the method: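 HepaRG, 48 h chemical exposure, 8-pt half-log series from 100 uM top, 0.5% DMSO vehicle, duplicates. Readout: ACOX1 mRNA by Fluidigm qRT-PCR, housekeeping-normalized; bidirectional fit vs DMSO baseline.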

Measured: AC50

Sequence of Broad substrate specificity ATP-binding cassette transporter ABCG2 (Homo sapiens) (Q9UNQ0 whole entry, looked up): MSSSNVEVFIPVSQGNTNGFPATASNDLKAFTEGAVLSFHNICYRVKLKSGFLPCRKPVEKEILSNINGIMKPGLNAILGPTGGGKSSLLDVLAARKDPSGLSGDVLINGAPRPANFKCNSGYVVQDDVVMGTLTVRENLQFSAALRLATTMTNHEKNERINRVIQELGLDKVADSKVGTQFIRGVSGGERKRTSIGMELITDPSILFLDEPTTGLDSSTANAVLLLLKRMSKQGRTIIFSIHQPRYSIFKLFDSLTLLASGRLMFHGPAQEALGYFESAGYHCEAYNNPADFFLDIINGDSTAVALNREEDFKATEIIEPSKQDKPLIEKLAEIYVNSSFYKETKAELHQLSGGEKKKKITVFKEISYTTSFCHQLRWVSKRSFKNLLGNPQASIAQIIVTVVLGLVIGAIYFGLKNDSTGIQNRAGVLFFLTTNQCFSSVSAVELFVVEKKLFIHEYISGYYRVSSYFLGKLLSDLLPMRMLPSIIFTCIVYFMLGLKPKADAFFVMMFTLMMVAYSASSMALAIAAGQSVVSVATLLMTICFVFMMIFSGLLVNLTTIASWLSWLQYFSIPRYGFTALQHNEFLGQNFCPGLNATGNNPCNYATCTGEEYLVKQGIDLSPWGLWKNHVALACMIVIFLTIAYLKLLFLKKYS
Sequence of Fatty acid synthase (Homo sapiens) (P49327 whole entry, looked up): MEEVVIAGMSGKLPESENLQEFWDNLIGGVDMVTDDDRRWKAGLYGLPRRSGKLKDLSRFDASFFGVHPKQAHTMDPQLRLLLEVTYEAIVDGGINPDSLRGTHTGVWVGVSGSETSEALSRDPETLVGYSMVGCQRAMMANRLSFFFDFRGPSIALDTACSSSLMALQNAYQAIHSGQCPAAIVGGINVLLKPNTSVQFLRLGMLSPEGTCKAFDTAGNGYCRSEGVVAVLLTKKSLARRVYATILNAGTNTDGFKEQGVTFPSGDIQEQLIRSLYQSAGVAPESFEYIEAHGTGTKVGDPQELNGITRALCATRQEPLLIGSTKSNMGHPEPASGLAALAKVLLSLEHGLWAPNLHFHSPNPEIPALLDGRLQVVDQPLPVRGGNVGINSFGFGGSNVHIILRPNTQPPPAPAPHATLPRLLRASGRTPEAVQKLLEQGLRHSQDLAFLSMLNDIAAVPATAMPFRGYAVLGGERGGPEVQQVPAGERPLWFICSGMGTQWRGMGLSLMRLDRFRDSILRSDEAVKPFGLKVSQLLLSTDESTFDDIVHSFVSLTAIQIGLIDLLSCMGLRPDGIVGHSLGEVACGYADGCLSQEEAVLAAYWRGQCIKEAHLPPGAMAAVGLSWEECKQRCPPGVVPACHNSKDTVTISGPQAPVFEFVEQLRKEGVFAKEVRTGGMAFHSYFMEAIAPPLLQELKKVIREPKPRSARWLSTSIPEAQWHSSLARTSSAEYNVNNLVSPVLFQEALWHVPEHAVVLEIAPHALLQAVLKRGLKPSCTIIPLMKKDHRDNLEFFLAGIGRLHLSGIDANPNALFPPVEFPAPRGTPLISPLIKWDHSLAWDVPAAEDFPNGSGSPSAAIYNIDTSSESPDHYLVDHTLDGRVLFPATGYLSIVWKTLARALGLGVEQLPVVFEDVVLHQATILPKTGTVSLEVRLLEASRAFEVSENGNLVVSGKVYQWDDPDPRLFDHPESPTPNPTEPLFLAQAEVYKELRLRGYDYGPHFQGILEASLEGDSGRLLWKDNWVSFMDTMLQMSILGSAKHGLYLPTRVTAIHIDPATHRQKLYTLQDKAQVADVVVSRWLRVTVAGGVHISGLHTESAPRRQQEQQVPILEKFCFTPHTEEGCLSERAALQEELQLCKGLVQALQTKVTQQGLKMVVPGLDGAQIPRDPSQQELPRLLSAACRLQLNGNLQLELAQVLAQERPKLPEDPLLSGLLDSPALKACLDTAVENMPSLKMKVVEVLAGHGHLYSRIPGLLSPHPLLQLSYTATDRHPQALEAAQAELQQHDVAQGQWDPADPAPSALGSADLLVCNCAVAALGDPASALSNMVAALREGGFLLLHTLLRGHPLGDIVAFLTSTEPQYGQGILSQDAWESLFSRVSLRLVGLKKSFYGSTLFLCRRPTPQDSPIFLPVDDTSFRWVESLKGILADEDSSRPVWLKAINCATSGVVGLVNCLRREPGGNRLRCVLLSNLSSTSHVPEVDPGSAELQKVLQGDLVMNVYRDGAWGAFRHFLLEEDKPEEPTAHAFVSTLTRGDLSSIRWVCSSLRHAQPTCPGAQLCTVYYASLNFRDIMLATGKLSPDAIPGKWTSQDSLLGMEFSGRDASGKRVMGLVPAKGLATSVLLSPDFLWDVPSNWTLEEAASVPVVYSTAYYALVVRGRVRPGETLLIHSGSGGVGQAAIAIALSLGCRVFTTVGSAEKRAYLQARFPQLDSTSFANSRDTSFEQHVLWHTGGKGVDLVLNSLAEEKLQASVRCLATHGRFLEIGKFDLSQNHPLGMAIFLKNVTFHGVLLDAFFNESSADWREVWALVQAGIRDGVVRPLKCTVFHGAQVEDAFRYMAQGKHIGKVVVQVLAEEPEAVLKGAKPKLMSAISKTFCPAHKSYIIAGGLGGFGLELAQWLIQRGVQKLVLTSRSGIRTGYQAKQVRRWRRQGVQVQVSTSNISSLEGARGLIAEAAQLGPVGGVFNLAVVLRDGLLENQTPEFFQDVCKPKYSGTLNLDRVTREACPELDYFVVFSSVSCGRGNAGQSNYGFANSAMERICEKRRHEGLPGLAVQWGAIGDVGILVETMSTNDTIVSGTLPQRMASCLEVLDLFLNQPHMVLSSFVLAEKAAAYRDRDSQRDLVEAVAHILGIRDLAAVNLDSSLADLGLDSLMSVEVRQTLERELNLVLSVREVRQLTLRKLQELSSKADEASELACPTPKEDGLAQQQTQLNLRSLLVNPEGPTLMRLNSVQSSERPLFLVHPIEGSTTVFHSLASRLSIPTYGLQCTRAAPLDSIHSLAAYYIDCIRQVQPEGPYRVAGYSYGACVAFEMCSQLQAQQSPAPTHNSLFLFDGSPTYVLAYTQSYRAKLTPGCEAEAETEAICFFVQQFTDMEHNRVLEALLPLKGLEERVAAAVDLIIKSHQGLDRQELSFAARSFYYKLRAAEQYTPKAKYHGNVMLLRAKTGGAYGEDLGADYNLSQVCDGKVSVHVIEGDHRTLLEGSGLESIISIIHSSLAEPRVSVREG

C[C@]12CCC(=O)C[C@@H]1CC[C@@H]1[C@@H]2CC[C@]2(C)[C@@H](O)CC[C@@H]12
inactive: [2] | [3] | [4] | [5] | [6] | [7] | [8] | [9] | [11] | [12] | [13] | [14] | [16] | [17] | [18] | [19]
active: [1] 1.08 µM | [10] 0.00162 µM | [15] 50 µM

CC(C)OC(=O)Nc1ccccc1
inactive: [1]

C=CC(=O)N(C)C
inactive: [1]

Cn1sc(Cl)cc1=O
inactive: [2] | [3] | [4] | [5] | [6] | [7] | [8] | [9] | [10] | [11] | [12] | [13] | [14] | [15] | [16] | [17] | [18] | [19]

CC1(C)CCC(Cc2ccc(Cl)cc2)C1(O)Cn1cncn1 (stereo unspecified)
active: [1] 0.0359 µM

CCN1CCC2(CC1)COc1cc3c(cc12)N(C(=O)c1ccc(-c2ccc(-c4nnc(C)o4)cc2C)cc1)CC3
inactive: [2] | [15] | [17]
active: [3] 29.9 µM | [4] 46.8 µM | [5] 84.6 µM | [6] 30.8 µM | [7] 13.8 µM | [8] 29.2 µM | [9] 27.7 µM | [10] 75.3 µM | [11] 17.4 µM | [12] 17.4 µM | [13] 12.5 µM | [14] 71.6 µM | [16] 18.5 µM | [18] 21.5 µM | [19] 30.2 µM

CN(C)N=O
inactive: [2] | [3] | [4] | [5] | [6] | [7] | [8] | [9] | [10] | [11] | [12] | [13] | [14] | [15] | [16] | [17] | [18] | [19]
